# This is a sample that favours compounds with a hit; in the whole collection about 2.3% have one here.
# CHO-K1 Ca PAM – nonselective calcium activators in parental CHO-K1 cells, primary screen, counter-screen for M1 PAM project, cell-based, Fluo-8 calcium fluorescence, full deck, 1536-well; ATP EC20; 0% at ATP EC20, 100% at ATP max; activation, % at 3 µM; actives 0.02% (n = 360,000);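 active = activation above the run cutoff, the mean activation of all test compounds plus 3 SD, cut at about 40% in these data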;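 note: peak over basal fluorescence ratio in a 140 s read after ATP addition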
# CHO-K1 Ca antag – counter-screen for M1 antagonists: effect in parental CHO-K1 cells; AID 602250; ATP-induced calcium, Fluo-8 fluorescence; actives 0.6% (n = 360,000); inhibition, % at 3 µM;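 active = inhibition above a per-plate cutoff, the plate's mean sample inhibition plus 3 SD, cut at about 24% in these data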
# M1 antag – human M1 muscarinic receptor antagonists, primary screen, CHO-K1 cells, Fluo-8 calcium fluorescence, 1536-well; CHO-K1 hM1, ACh EC80 antagonist; inhibition, % at 3 µM; actives 1.3% (n = 360,000); AID 588852, 2011;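 active = percent inhibition above its own plate's cutoff, namely the mean of that plate's compound wells plus 3 SD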;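 note: peak over basal fluorescence ratio during 140 s after agonist addition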
# Target sequence (P11229 whole entry, looked up): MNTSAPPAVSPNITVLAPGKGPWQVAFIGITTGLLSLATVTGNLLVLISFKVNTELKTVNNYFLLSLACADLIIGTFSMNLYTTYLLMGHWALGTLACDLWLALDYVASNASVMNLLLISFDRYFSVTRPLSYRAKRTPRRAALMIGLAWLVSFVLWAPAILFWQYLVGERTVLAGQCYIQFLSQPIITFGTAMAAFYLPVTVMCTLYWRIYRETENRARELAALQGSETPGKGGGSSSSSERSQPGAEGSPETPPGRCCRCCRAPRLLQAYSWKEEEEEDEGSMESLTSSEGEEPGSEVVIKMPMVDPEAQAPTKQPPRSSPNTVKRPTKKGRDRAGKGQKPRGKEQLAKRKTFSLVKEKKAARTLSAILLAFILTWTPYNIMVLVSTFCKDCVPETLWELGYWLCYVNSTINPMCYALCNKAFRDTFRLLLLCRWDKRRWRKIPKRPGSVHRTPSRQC
# CHRM1 PAM – human M1 muscarinic receptor positive allosteric modulators, primary screen, CHO-K1 cells, Fluo-8 calcium fluorescence, 1536-well; activation, % at 3 µM; CHO-K1 hM1, ACh EC20; 0% = ACh EC20, 100% = maximal ACh; actives 0.088% (n = 360,000); AID 588819, 2011; Muscarinic acetylcholine receptor M1 (Homo sapiens), P11229; in the data active = activation above about 19%, passing the limit was not always enough
# CHRM1 agonist – human M1 muscarinic receptor agonists, primary screen, Fluo-8 calcium fluorescence, CHO-K1 cells, HTS; Muscarinic acetylcholine receptor M1 (Homo sapiens), P11229; CHO-K1 hM1, agonist mode; 0% DMSO, 100% acetylcholine EC100; activation, % at 3 µM; actives 0.33% (n = 360,000);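 active = activation above the run's mean compound activation plus 3 SD, cut at about 16% in these data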;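 note: peak over basal fluorescence ratio within a 140 s kinetic read after compound addition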
# M1 ag parental – counter-screen for M1 agonists: effect in parental CHO-K1 cells | Fluo-8 calcium fluorescence; scaled to maximal ATP response, vehicle zero | activation, % at 3 µM | actives 0.48% (n = 360,000) | AID 602248, 2012; in the data active = activation above about 15%;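 note: untransfected CHO-K1 host cells lacking M1 receptor as counterscreen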
# Numbers stand for hits; 0 = inactive.
SMILES,CHO-K1 Ca PAM,CHO-K1 Ca antag,M1 antag,CHRM1 PAM,CHRM1 agonist,M1 ag parental
CC1(C)Cc2c(sc3nn[nH]c(=O)c23)CO1,0,0,0,0,0,0
CC1(C)Cc2c(sc3nc[nH]c(=O)c23)CO1,0,26,0,0,0,0
Cc1cc(C)c2cc(CN(CCO)C(=O)Nc3ccc(F)cc3)c(=O)[nH]c2c1,0,26,0,0,0,0
CCSc1nc(O)c(Cc2ccccc2)c(=O)[nH]1,0,31,0,0,0,0
CCOC(=O)C1=C(O)/C(=C\c2ccc(CNC(=O)C(=O)Nc3ccccc3)o2)N=C1C,0,28.2,0,0,0,0
O=C(c1ccc(=O)n(Cc2ccccc2)n1)N1CCN(C/C=C/c2ccccc2)CC1,0,0,41.3,0,0,0
C=CCOc1ccc(C(=O)Nc2ccccc2C(=O)NCc2cccnc2)cc1,0,0,0,0,0,0
O=C(Nc1cccc(Cl)c1)Nc1nc(-c2ccc(Cl)cc2)cs1,0,0,29.5,0,0,0
COc1cc(C2C(C#N)=C(N)Oc3c2oc(CO)cc3=O)ccc1OC(C)C (centres undefined),0,0,0,0,0,0
CC1Cc2ccccc2N1C(=O)CN1C(=O)NC2(CCCCC2)C1=O (centres undefined),0,0,0,0,0,0
CC(=O)Nc1ccc(S(=O)(=O)N2CCN(c3ccc([N+](=O)[O-])cc3)CC2)cc1,0,0,0,0,0,0
Cc1ccc(Sc2ncccc2C(=O)N(C)Cc2cccs2)c(C)c1,0,0,0,0,0,0
Cc1ccc2nc(N(CCCN(C)C)C(=O)c3ccc(S(=O)(=O)N4CCCCCC4)cc3)sc2c1,0,0,0,0,0,0
CC(C)N1CCC(N2CCN(Cc3ccc(-c4ccc(Cl)cc4)o3)CC2CCO)CC1 (centres undefined),0,0,0,0,0,0
CN(CCOc1ccc(Cl)cc1)C(=O)c1cccc(S(=O)(=O)N2CCN(Cc3ccccc3)CC2)c1,0,0,40,0,0,0
O=C(O)CC(SCC(=O)Nc1ccc(Cl)c(S(=O)(=O)N2CCOCC2)c1)C(=O)O (centres undefined),0,0,0,0,0,0
CN1CCN(c2ccc(S(=O)(=O)N3CCCCC3)cc2NC(=O)COc2ccc([N+](=O)[O-])cc2)CC1,0,0,32.0,0,0,0
COc1ccc(NS(=O)(=O)c2cc(NC(=O)CCNC(C)=O)ccc2N2CCCCC2)cc1,0,0,44.0,0,0,0
Cc1cc(C)n(-c2ccc(F)cc2CN2CCN(Cc3ccccc3)C(CCO)C2)n1 (centres undefined),0,0,39.5,0,0,0
O=C(Nc1ccccc1)Nc1ccc(Br)cc1F,0,0,46,0,0,0
CCn1nc(C(=O)N2CCN(Cc3nc4ccccc4s3)CC2)c2ccccc2c1=O,0,0,38.5,0,0,0
CCOC(=O)C1(C)CCN1C(=O)c1ccc(C(C)(C)C)cc1 (centres undefined),0,0,0,0,0,0
CCOC(=O)c1cc(-c2ccc(F)cc2)n(CC(=O)N2CCCC2)c1C,0,0,0,0,0,15
CN1C(=O)c2cccc3c(N(C)C)ccc(c23)C1=O,0,0,0,0,0,23
Clc1cccc(OCCN2CCCC2)c1,0,0,0,0,0,0
SMILES,CHO-K1 Ca PAM,CHO-K1 Ca antag,M1 antag,CHRM1 PAM,CHRM1 agonist,M1 ag parental
CCCc1nnc(NC(=O)Cn2c(=O)oc3cc(Br)ccc32)s1,0,0,0,0,37,17
Cc1c(NC(=O)CSc2nc(N)cc(N)n2)c(=O)n(-c2ccccc2)n1C,0,0,0,0,0,0
O=C(NN=Cc1ccc(F)cc1)c1cccc(S(=O)(=O)N2CCCC2)c1,0,0,36,0,0,0
CC(C)N(CCNC(=O)c1ccc(CS(=O)(=O)c2c(Cl)cccc2Cl)o1)Cc1ccccc1,0,0,45,0,0,0
CN(CC(=O)NC1CCN(Cc2ccccc2)CC1)S(=O)(=O)c1ccc(Cl)cc1,0,0,0,0,0,0
CC(C)CN(CC(C)C)C(=O)Nc1cccc([N+](=O)[O-])c1,0,0,0,0,0,15
O=[N+]([O-])c1ccc2c(c1)-c1ccccc1C2O (centres undefined),0,0,0,0,0,0
O=C(NC(=S)NCC1CCCO1)c1ccc(Cl)cc1Cl (centres undefined),0,0,0,0,0,15.2
COc1ccc(CN(CC(=O)NCc2ccccc2)C(=O)CCC(=O)Nc2nccs2)cc1,0,0,0,0,0,0
CS(=O)(=O)c1ccc(C(=O)Nc2nc(-c3ccco3)c(-c3ccco3)s2)cc1,0,0,0,0,0,0
O=[N+]([O-])c1ccc(S(=O)(=O)N2CCN(C3CCN(Cc4ccccc4)CC3)CC2)cc1,0,0,0,0,0,0
COc1cccc(NC(=O)Nc2nc(-c3ccc(OC)c(OC)c3)cs2)c1,0,0,31.1,0,0,0
O=C(Nc1ccc(Oc2ccccc2)cc1)c1csc([C@@H]2C[C@H](O)[C@@H](CO)O2)n1,0,0,0,0,0,0
COc1cc(C)ccc1S(=O)(=O)NC(=O)C1(C)CCN1C(=O)c1ccc(C(F)(F)F)nc1C (centres undefined),0,0,0,0,0,0
CC1CCCN(Cc2ccc(OCc3ccccc3)cc2)C1 (centres undefined),0,0,72.6,0,0,0
CN(C)C(CNC(=O)CCC(=O)c1ccc(Br)cc1)c1ccccc1 (centres undefined),0,0,35,0,0,0
CCOc1ccc(NS(=O)(=O)c2ccc(C(=O)NCc3ccccn3)cc2)cc1,0,0,0,0,28,21
Cc1ccc(NC2=NC(c3ccc(F)cc3)n3c(nc(C)cc3=O)N2)c(C)c1 (centres undefined),0,0,37,0,0,0
Cc1cccc(NS(=O)(=O)c2ccc(C(=O)NCC(c3ccccc3)N(C)C)cc2)c1C (centres undefined),0,0,26.6,0,0,0
CN(C)CCC(O)(c1ccccc1)c1ccccc1Cl (centres undefined),0,0,37.8,0,0,0
COc1ccc(NC(=O)NCCCN2CCC(Cc3ccccc3)CC2)cc1,0,0,0,0,0,0
O=C(CNS(=O)(=O)c1c(Cl)cccc1Cl)N1CCCCCC1,0,0,0,0,0,0
Cc1c(C(=O)NCCS(=O)(=O)N2CCN(c3ccccc3F)CC2)cccc1[N+](=O)[O-],0,0,0,0,0,0
O=C1CCC([N+](=O)[O-])C(c2ccccc2C(F)(F)F)N1 (centres undefined),0,0,0,0,0,0
CC#CC(=O)N1CCC(n2nccc2NC(=O)CCc2ccccc2)CC1,0,0,0,0,0,0
SMILES,CHO-K1 Ca PAM,CHO-K1 Ca antag,M1 antag,CHRM1 PAM,CHRM1 agonist,M1 ag parental
CC(C)(C)CC(C)(C)NC(=O)Nc1cccc([N+](=O)[O-])c1,0,0,32,0,0,0
Cc1noc(C)c1CSCC(=O)Nc1nc(-c2ccc(F)c(F)c2)cs1,0,0,35,0,0,0
COc1ccc(Cc2c(C3CCCCC3)nc3ccc(Br)cn23)c(C)c1,0,0,0,0,0,0
Cc1c(Cl)cccc1NC(=S)N1CCCN(Cc2ccccc2F)C1,0,0,0,0,0,0
COc1ccc(C(=O)OCC(=O)Nc2c(C)cccc2C)c(OC)c1OC,0,0,0,0,0,0
O=C1c2ccccc2-c2onc3ccc(NCc4ccco4)c1c23,0,45,44,0,36,19

# Compound activity: PubChem, The Scripps Research Institute Molecular Screening Center
